Measurements reported in the supplement of paper PMC9925115.

System: FLX1 + dox-induced PRKAR1A G325D
Assay: difference in log2 fold change of viability vs plate median (dox-induced PRKAR1A G325D minus uninduced); higher = compound less effective when PKA is inhibited
Settings: concentration: not stated (2 or 5 uM); 5 days
Procedure: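 For each plate a log2 fold change vs the plate median was derived, and the values without dox were subtracted from those with dox, averaged over three biological replicates.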

Row | Compound | difference in log2 fold change of viability
1 | CN(C)C/C=C/C(=O)Nc1cc2c(Nc3ccc(F)c(Cl)c3)ncnc2cc1O[C@H]1CCOC1 [Afatinib (BIBW2992)] | -1.66
2 | COc1cc2ncnc(Nc3ccc(O)c(Br)c3)c2cc1OC | -0.279
3 | COc1cccc2cc(-c3nc([C@H]4CC[C@H](C(=O)O)CC4)n4ncnc(N)c34)[nH]c12 | 0.812
4 | COc1ccc(COc2cc3oc(=O)c4cc(C(C)O)ccc4c3cc2OC)cc1 (configuration not stated) [Palomid 529 (P529)] | -0.0394
5 | Cn1c(=O)c(F)c(Nc2ccc(I)cc2F)c2c(=O)n(C[C@@H](O)CO)cnc21 | -1.3
6 | CO[C@H]1C[C@@H]2CC[C@@H](C)[C@@](O)(O2)C(=O)C(=O)N2CCCC[C@H]2C(=O)O[C@H]([C@H](C)C[C@@H]2CC[C@@H](O)[C@H](OC)C2)CC(=O)[C@H](C)/C=C(\C)[C@@H](O)[C@@H](OC)C(=O)[C@H](C)C[C@H](C)/C=C/C=C/C=C/1C [Rapamycin (Sirolimus)] | -0.339
7 | O=C(NCc1ccccc1)c1csc(Nc2ccncn2)n1 [Thiazovivin] | 0.59
